Screening data as filed in PubChem.
BoNT-A LC inh2: BoNT/A light chain protease inhibitors, primary screen, biochemical, flow cytometry, MLPCN library | multiplex microsphere protease substrate cleavage | Botulinum neurotoxin type A light chain protease (Clostridium botulinum A str. ATCC 3502) | inhibition, % at 10 µM | 360,000 compounds, 0.17% hits | AID 588499, 2011; also: plate controls were buffer without enzyme for full effect and enzyme alone for no effect
BoNT-F LC inh: BoNT/F light chain protease inhibitors, primary screen, biochemical, flow cytometry, MLPCN library; Multiplex microsphere protease cleavage assay; inhibition, % at 10 µM; 360,000 compounds, 0.22% hits; AID 588497, 2011; in the data active = inhibition above about 35%, passing the limit was not always enough; inconclusive = no clear call, values can overlap the other calls; also: plate controls were buffer without enzyme for full effect and enzyme alone for no effect
Anthrax LF prot: Bacillus anthracis LF protease inhibitors, primary screen, biochemical, multiplex microsphere, MLPCN library | 360,000 compounds, 0.12% hits | Lethal factor (Bacillus anthracis), P15917 | inhibition, % at 10 µM | multiplex microsphere protease cleavage assay; also: plate controls were buffer without enzyme for full effect and enzyme alone for no effect
Target sequence (P15917 whole entry, looked up): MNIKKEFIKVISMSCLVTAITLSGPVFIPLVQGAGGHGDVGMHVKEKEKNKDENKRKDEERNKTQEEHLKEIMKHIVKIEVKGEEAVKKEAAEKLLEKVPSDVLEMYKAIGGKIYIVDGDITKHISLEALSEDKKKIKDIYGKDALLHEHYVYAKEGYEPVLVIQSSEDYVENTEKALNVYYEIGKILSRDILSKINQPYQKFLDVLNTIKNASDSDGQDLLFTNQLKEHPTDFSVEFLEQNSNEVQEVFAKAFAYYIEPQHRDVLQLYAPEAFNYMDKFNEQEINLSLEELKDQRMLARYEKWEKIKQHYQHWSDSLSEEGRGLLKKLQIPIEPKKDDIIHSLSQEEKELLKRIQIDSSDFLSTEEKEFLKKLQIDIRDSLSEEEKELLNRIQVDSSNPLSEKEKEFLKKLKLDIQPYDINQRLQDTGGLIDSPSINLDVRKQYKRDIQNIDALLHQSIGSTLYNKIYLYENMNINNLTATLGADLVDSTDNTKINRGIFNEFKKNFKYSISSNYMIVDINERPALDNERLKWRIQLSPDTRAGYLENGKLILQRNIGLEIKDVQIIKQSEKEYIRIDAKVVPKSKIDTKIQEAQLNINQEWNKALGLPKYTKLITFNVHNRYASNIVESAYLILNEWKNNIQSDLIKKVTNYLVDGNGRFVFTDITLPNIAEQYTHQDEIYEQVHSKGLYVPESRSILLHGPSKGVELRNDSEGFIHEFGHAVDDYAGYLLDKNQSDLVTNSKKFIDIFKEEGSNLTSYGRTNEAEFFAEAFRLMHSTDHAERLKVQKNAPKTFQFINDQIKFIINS
TcdB GH inh: TcdB glycohydrolase inhibitors, primary screen, biochemical, single point, plate reader; AID 652162, 2013; inhibition, % at 9.99 µM; 350,000 compounds, 0.24% hits; Toxin B (Clostridioides difficile), P18177; TcdB glycohydrolase enzymatic assay; in the data active = inhibition above about 10%
Bead autofluor: flagged as autofluorescent in microsphere protease counterscreen | compound autofluorescence counterscreen, microsphere flow cytometry; stronger effect = higher value | fluorescence intensity (concentration not given with the values) | 360,000 compounds, 3.1% hits; in the data active = fluorescence intensity above about 16000; inconclusive = no clear call, values can overlap the other calls
The depositor's hits bear a star; ? = inconclusive; / = no result shown. The entries come from a sample that favours hits as a whole. Rule as the data show it, unless noted: active = inhibition above about 30%; inconclusive = no clear call, values can overlap the other calls; inactive = below that.

SMILES	BoNT-A LC inh2	BoNT-F LC inh	Anthrax LF prot	TcdB GH inh	Bead autofluor
C[C@H]1CN([C@@H](C)CO)C(=O)c2cc(C#CCN(C)C)cnc2O[C@@H]1CN(C)Cc1cccc(F)c1	/	/	/	0	/
CCOC(=O)c1cnn(-c2ccccc2)c1NC(=O)c1ccc(C)cc1	-1	-6	-2	/	23981*
COc1nn(CC(=O)N2N=C(C(F)F)CC2(O)C(F)F)cc1[N+](=O)[O-] (stereo unspecified)	-3	-4	-3	/	23495*
COc1ccc2c3c(n(C)c2c1)[C@H](CO)N(C(=O)CN1CCOCC1)CC31CN(C(C)=O)C1	/	/	/	-2	/
C[C@@H]1CN([C@@H](C)CO)C(=O)Cc2cc(NS(=O)(=O)c3ccc(F)cc3)ccc2O[C@@H]1CN(C)C	/	/	/	-1	/
O=C(NCC[C@H]1CC[C@H](NC(=O)C2CCC2)[C@@H](CO)O1)c1ccc(F)cc1	/	/	/	0	/
COC(=O)C[C@@H]1CC[C@H]2[C@@H](COc3ccc(NC(=O)c4ccccc4F)cc3C(=O)N2C)O1	/	/	/	0	/
C[C@@H]1CCCCO[C@@H](CN(C)CC2CC2)[C@H](C)CN([C@@H](C)CO)C(=O)c2cc(NS(C)(=O)=O)ccc2O1	/	/	/	0	/
CCCCn1cnc2cc(NCc3cccc(OC)c3O)ccc21	?	-8	-5	/	20423*
COc1cccc(NC(=O)COC(=O)c2ccc(S(=O)(=O)NCc3ccco3)cc2)c1	-3	-9	-1	/	23475*
O=C(ON=C1CCN(c2ccc([N+](=O)[O-])cc2)CC1)c1ccccc1	?	1	2	/	19501*
C=CCn1c(SCCOc2ccc(OC)cc2)nnc1C(C)NC(=O)c1ccc(OC)cc1 (stereo unspecified)	0	-9	-3	/	8159
CNC[C@@H]1Oc2ccc(NC(=O)Nc3ccc4c(c3)OCO4)cc2C(=O)N([C@@H](C)CO)C[C@H]1C	/	/	/	0	/
COC(=O)c1cn(C(=O)c2ccc(OC)cc2)c2ccccc12	1	36*	-8	1	4142
CCOc1cc2[nH]c(=S)n(CCCC(=O)N3CCC4(CC3)OCCO4)c(=O)c2cc1OCC	-1	0	1	/	22729*
Cc1ccc(OCCn2cc(/C=C/C(=O)O)c3ccccc32)cc1	0	-6	1	0	3734
C=CCn1c(=NC(=O)c2ccc(S(=O)(=O)N3CCCc4ccccc43)cc2)sc2cc(S(N)(=O)=O)ccc21	2	18	37*	/	10353
O=C(NCC1CC1)[C@H]1[C@H](CO)[C@H]2Cn3c(cccc3=O)[C@@H]1N2C(=O)c1ccc(F)cc1	/	/	/	0	/
CSC1=C(C#N)C(c2ccccc2C)C(C#N)=C(N)N1 (stereo unspecified)	?	-5	0	/	23095*
O=C(Cn1cnc2ccccc2c1=O)NCCC(=O)N1CCN(c2ccccc2)CC1	?	2	-5	/	22618*
C[C@H]1CN([C@@H](C)CO)S(=O)(=O)c2ccc(-c3ccc(F)cc3)cc2O[C@H]1CN(C)C(=O)C1CCCCC1	/	/	/	0	/
COc1ccccc1-c1cn(CC[C@H]2CC[C@H](NC(=O)NC(C)C)[C@@H](CO)O2)nn1	/	/	/	0	/
Cc1ccccc1S(=O)(=O)N1[C@H](C#N)[C@H](c2ccc(C#CC3CCCC3)cc2)[C@H]1CO	/	/	/	0	/
CCC(C)c1ccc2oc(-c3ccc(NC(=O)c4ncn[nH]4)cc3)nc2c1 (stereo unspecified)	-1	-2	2	/	20099*
Cc1cc(C)c(S(=O)(=O)ON2C(=O)c3ccccc3C2=O)cc1C	?	0	-3	/	23962*
SMILES	BoNT-A LC inh2	BoNT-F LC inh	Anthrax LF prot	TcdB GH inh	Bead autofluor
O=C(NNC(=O)c1ccncc1)c1ccncc1	-1	0	-9	/	22444*
COc1ccc(-n2ncc3c(NCc4ccco4)ncnc32)cc1	-1	-4	0	/	11032
C=CCN=c1scc(C)n1/N=C/c1ccc(O)c(O)c1	-1	-5	-3	15*	4924
O=C(NCc1cccnc1)C1CCN(S(=O)(=O)c2cccs2)CC1	-2	-2	0	/	23889*
CCCN1[C@@H]2c3ccc(-c4ccccc4OC)c(=O)n3C[C@@H]2[C@@H](CO)[C@@H]1C(=O)Nc1nccs1	/	/	/	1	/
CCOC(=O)C1=C(C)NC(C)=C(C(=O)OCC)C1/C=C/c1ccccc1OC	0	-2	0	/	2545
Cc1ccc(S(=O)(=O)Nc2ccc3c(c2)C(=O)N([C@@H](C)CO)C[C@H](C)[C@@H](CN(C)C(=O)Nc2ccccc2)OCCCC[C@H](C)O3)cc1	/	/	/	2	/
Cn1c(=O)cc(OCCCC(=O)NCc2ccco2)c2ccccc21	-2	-3	-2	/	17294*
CCCCn1c(O)c(C(C)=NCCCn2ccnc2)c(=O)[nH]c1=O	1	0	-2	/	8421
Cc1ccc(S(=O)(=O)c2cc3c(=O)n4ccccc4nc3n(C)c2=N)cc1	5	5	-6	/	18992*
Cc1ccc(Cc2c(-c3cccc(Br)c3)nc3ccc(Br)cn23)cc1	9	0	8	0	7714
O=C(Nc1ccc2c(c1)C(=O)NC2=O)c1cccc(C(F)(F)F)c1	-1	-2	0	0	5897
Cc1ccc2c(c1)N(CC(=O)N1CCCCCC1)C(=O)C(C)O2 (stereo unspecified)	1	-20	-2	-1	3871
Cc1ccc(-n2c(SCC(=O)NCc3ccco3)nnc2-c2cccnc2)c(C)c1	1	1	2	/	22964*
C/C=C/c1ccc([C@@H]2[C@H](CO)N(CC3CC3)C23CN(C(=O)COC)C3)cc1	/	/	/	-1	/
Cc1ccc2c(c1)N(CC(=O)N(Cc1ccc3c(c1)OCO3)CC1CCCO1)C(=O)C(C)O2 (stereo unspecified)	0	-3	1	/	23947*
CCN1C(=O)/C(=C/C=C2\C=CN(CC)c3ccccc32)SC1=S	41*	-9	16	/	6742
CCOC(=O)c1ccc(NC(=O)Cn2cccc2)cc1	2	0	-10	1	22123*
CC(C)c1nnc(NC(=O)Cn2nc(-c3ccc4c(c3)OCCO4)ccc2=O)s1	-4	-8	-8	/	17082*
O=C(CSc1nnnn1C1CCCCC1)N1c2ccccc2Sc2ccccc21	?	5	-1	/	19588*
CC(C)(C)C(=O)c1cnc(Nc2ccccc2Cl)s1	0	0	2	/	2982
CC(C)C(=O)c1cc2c(cc1NC(=O)c1cccs1)OCCO2	-2	-4	-4	/	23207*
Cn1c(=O)c2c(nc(CN3CCN(c4ccccc4)CC3)n2Cc2c(F)cccc2Cl)n(C)c1=O	?	-2	-2	/	22170*
Cc1c(C(=O)N2CCN(CCc3ccccc3)CC2)oc2ccccc12	0	-4	-3	/	24130*
Clc1ccsc1-c1ccnc(-n2cccc2)n1	0	-3	-3	-3	3262
CCCCn1c(N(CCOC(C)=O)C(C)=O)nc2ccccc21	4	7	-10	/	19843*
CN1C(=O)c2cc(NC(=O)C3CCCC3)ccc2OC[C@@H]2O[C@@H](CC(=O)NCC3CC3)CC[C@@H]21	/	/	/	-13	/
O=C(c1ccc(Br)s1)N1CCN(c2ncccn2)CC1	2	0	2	/	23389*
